Test results: PubChem BioAssay AID1159580 (chemical genetic matrix, 2015)
In all, about 5,500 compounds went through this assay and about 2,000 (36%) were called active. About 18% were inconclusive and are not listed. No stated cut-off is given here; in the data, active means normalized growth mostly below about 0.91 (no sharp cut-off); inconclusive means no clear call, values can overlap the other calls; inactive means mostly above about 0.92. Some of the results follow.

Test: chemical genetic growth profiling, strain panel (AID 1159580);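 further: tested at 20 µM; growth read once vehicle control cultures reached saturation at 30 °C; 1 = growth at the plate median or of vehicle wells; lower values mean less growth of the strain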
Details: growth OD

Measured: normalized growth

CC(=O)O[C@H]1C[C@@]2(C)[C@@H](C[C@@H](O)C3[C@]2(C)CC[C@H]2[C@H](C)[C@H](O)CC[C@]32C)/C1=C(/CCC=C(C)C)C(=O)O (some centres undefined)
inactive: S. cerevisiae deletion strains, locus YJL187C, strain SWE1 (second series), active compounds read low 1.01 | S. cerevisiae deletion strains, locus YJL187C, strain SWE1, active compounds read low 1.04 | S. cerevisiae deletion strains, locus YJR043C, strain POL32, active compounds read low 1 | S. cerevisiae deletion strains, locus YJR066W, strain TOR1, active compounds read low 0.983 | S. cerevisiae deletion strains, locus YKL009W, strain mrt4, active compounds read low 0.99 | S. cerevisiae deletion strains, locus YKL068W, active compounds read low 1.01 | S. cerevisiae deletion strains, locus YKL085W, strain MDH1 (second series), active compounds read low 0.997 | S. cerevisiae deletion strains, locus YKL085W, strain MDH1, active compounds read low 0.997 | S. cerevisiae deletion strains, locus YKL160W, strain elf1, active compounds read low 1.07 | S. cerevisiae deletion strains, locus YKL190W, strain CNB1, active compounds read low 1.01 | S. cerevisiae deletion strains, locus YKR001C, strain vps1, active compounds read low 1.03 | S. cerevisiae deletion strains, locus YKR026C, strain gcn3, active compounds read low 1.01 | S. cerevisiae deletion strains, locus YKR091W, strain srl3, active compounds read low 1.03 | S. cerevisiae deletion strains, locus YLL001W, strain dnm1, active compounds read low 1.04 | S. cerevisiae deletion strains, locus YLL026W, active compounds read low 1.02 | S. cerevisiae deletion strains, locus YLL041C, strain sdh2, active compounds read low 1.02 | S. cerevisiae deletion strains, locus YLR027C, strain aat2, active compounds read low 1.01 | S. cerevisiae deletion strains, locus YLR039C, strain RIC1, active compounds read low 0.996 | S. cerevisiae deletion strains, locus YLR058C, strain SHM2, active compounds read low 1.04 | S. cerevisiae deletion strains, locus YLR102C, strain apc9, active compounds read low 1.02 | S. cerevisiae deletion strains, locus YLR113W, strain HOG1, active compounds read low 0.957 | S. cerevisiae deletion strains, locus YLR221C, strain rsa3, active compounds read low 1.06 | S. cerevisiae deletion strains, locus YLR258W, strain gsy2, active compounds read low 1.03 | S. cerevisiae deletion strains, locus YLR262C, strain YPT6 (second series), active compounds read low 0.991 | S. cerevisiae deletion strains, locus YLR262C, strain YPT6, active compounds read low 0.997 | S. cerevisiae deletion strains, locus YLR268W, strain sec22, active compounds read low 1.01 | S. cerevisiae deletion strains, locus YLR320W, strain mms22, active compounds read low 1.06 | S. cerevisiae deletion strains, locus YLR330W, strain CHS5, active compounds read low 1.01 | S. cerevisiae deletion strains, locus YLR342W, strain FKS1 (second series), active compounds read low 1.03 | S. cerevisiae deletion strains, locus YLR342W, strain FKS1, active compounds read low 1.04 | S. cerevisiae deletion strains, locus YLR357W, strain rsc2, active compounds read low 1.1 | S. cerevisiae deletion strains, locus YLR370C, strain arc18, active compounds read low 1.03 | S. cerevisiae deletion strains, locus YLR371W, strain rom2, active compounds read low 1.01 | S. cerevisiae deletion strains, locus YLR384C, strain iki3, active compounds read low 1.04 | S. cerevisiae deletion strains, locus YLR418C, strain cdc73, active compounds read low 1.05 | S. cerevisiae deletion strains, locus YML016C, strain PPZ1, active compounds read low 1 | S. cerevisiae deletion strains, locus YML032C, strain rad52, active compounds read low 1.02 | S. cerevisiae deletion strains, locus YML120C, strain ndi1, active compounds read low 1.05 | S. cerevisiae deletion strains, locus YML124C, strain tub3, active compounds read low 1.03 | S. cerevisiae deletion strains, locus YMR058W, strain fet3, active compounds read low 1.03 | S. cerevisiae deletion strains, locus YMR078C, strain ctf18, active compounds read low 1.02 | S. cerevisiae deletion strains, locus YMR125W, strain sto1, active compounds read low 1.04 | S. cerevisiae deletion strains, locus YMR129W, active compounds read low 1.02 | S. cerevisiae deletion strains, locus YMR205C, strain PFK2, active compounds read low 1.04 | S. cerevisiae deletion strains, locus YMR223W, strain ubp8, active compounds read low 1.05 | S. cerevisiae deletion strains, locus YMR231W, strain pep5, active compounds read low 1.02 | S. cerevisiae deletion strains, locus YMR307W, strain GAS1, active compounds read low 0.995 | S. cerevisiae deletion strains, locus YNL067W, strain RPL9B, active compounds read low 1.01 | S. cerevisiae deletion strains, locus YNL071W, strain lat1, active compounds read low 1.03 | S. cerevisiae deletion strains, locus YNL153C, strain GIM3, active compounds read low 1.02 | S. cerevisiae deletion strains, locus YNL183C, strain NPR1, active compounds read low 0.936 | S. cerevisiae deletion strains, locus YNL209W, strain ssb2, active compounds read low 1.03 | S. cerevisiae deletion strains, locus YNL233W, strain BNI4, active compounds read low 1.01 | S. cerevisiae deletion strains, locus YNL248C, strain rpa49, active compounds read low 1.05 | S. cerevisiae deletion strains, locus YNL250W, strain rad50, active compounds read low 1.03 | S. cerevisiae deletion strains, locus YNL271C, strain bni1, active compounds read low 1.02 | S. cerevisiae deletion strains, locus YNL298W, strain CLA4, active compounds read low 1.02 | S. cerevisiae deletion strains, locus YNL307C, strain MCK1, active compounds read low 1.03 | S. cerevisiae deletion strains, locus YNL322C, strain KRE1 (second series), active compounds read low 1.05 | S. cerevisiae deletion strains, locus YNR049C, strain mso1, active compounds read low 1.05 | S. cerevisiae deletion strains, locus YNR052C, strain pop2, active compounds read low 1.03 | S. cerevisiae deletion strains, locus YOL012C, strain htz1 1.07 | S. cerevisiae deletion strains, locus YOL147C, strain pex11, active compounds read low 1.04 | S. cerevisiae deletion strains, locus YOR001W, strain rrp6, active compounds read low 1.01 | S. cerevisiae deletion strains, locus YOR061W, strain CKA2, active compounds read low 0.999 | S. cerevisiae deletion strains, locus YOR069W, strain VPS5, active compounds read low 1.02 | S. cerevisiae deletion strains, locus YOR070C, strain gyp1, active compounds read low 1.03 | S. cerevisiae deletion strains, locus YOR080W, strain dia2, active compounds read low 1.04 | S. cerevisiae deletion strains, locus YOR083W, strain WHI5, active compounds read low 1.06 | S. cerevisiae deletion strains, locus YOR106W, strain vam3, active compounds read low 1.04 | S. cerevisiae deletion strains, locus YOR136W, strain idh2, active compounds read low 1.02 | S. cerevisiae deletion strains, locus YOR144C, strain elg1, active compounds read low 1.02 | S. cerevisiae deletion strains, locus YOR184W, strain ser1, active compounds read low 1.02 | S. cerevisiae deletion strains, locus YOR231W, strain MKK1, active compounds read low 0.956 | S. cerevisiae deletion strains, locus YOR265W, strain rbl2, active compounds read low 1.02 | S. cerevisiae deletion strains, locus YOR270C, strain vph1, active compounds read low 1 | S. cerevisiae deletion strains, locus YOR290C, strain snf2, active compounds read low 0.974 | S. cerevisiae deletion strains, locus YOR316C, strain cot1, active compounds read low 1.02 | S. cerevisiae deletion strains, locus YPL051W, strain arl3, active compounds read low 1.04 | S. cerevisiae deletion strains, locus YPL078C, strain atp4, active compounds read low 1.02 | S. cerevisiae deletion strains, locus YPL106C, strain sse1, active compounds read low 1.07 | S. cerevisiae deletion strains, locus YPL240C, strain hsp82, active compounds read low 1.03 | S. cerevisiae deletion strains, locus YPL256C, strain CLN2, active compounds read low 0.986 | S. cerevisiae deletion strains, locus YPR119W, strain clb2, active compounds read low 1.02 | S. cerevisiae deletion strains, locus YPR141C, strain kar3, active compounds read low 1.03 | S. cerevisiae deletion strains, locus YPR163C, strain tif3, active compounds read low 1.04 | S. cerevisiae deletion strains, locus YPR167C, strain met16, active compounds read low 1.03 | S. cerevisiae deletion strains, strain wtn01, active compounds read low 1.02 | S. cerevisiae strains, strain wild type, active compounds read low 1.01
